From PubChem BioAssay
Where “and” joins values, the source holds several entries; their conditions need not be identical. Equal values may be shown once. Calls of active or inactive are those of the source.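 How the source made its calls, unless noted: active means inhibition at or above 50% relative to wild type and mutant plate controls; inactive means inhibition below 50%.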

Columns and labels:
[1] = inhibitors of TNFa-induced NFkB p65 translocation, primary screen, imaging, HUVEC, MLSMR starter and 10KST1 sets (AID 438;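 active means inhibition above 20% together with a positive visual image hit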;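 further: compound added about 3h40 before a 20 min TNFalpha stimulation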;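 on inhibition: signal is the nuclear over cytoplasmic p65 intensity ratio per well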); conditions: HUVEC TNFa-induced p65 nuclear translocation; cell count: measured here: nuclei count (cytotoxicity indicator), at 2.08 µM; inhibition: at 2 µM, stronger effect = higher value, 0% TNFa-plus-vehicle, 100% no-TNFa wells
[2] = inhibitors of mutant huntingtin aggregation, primary screen, imaging, exon1htt(103Q)mCFP cells, high-content imaging (AID 483;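 active means visual image review flags a hit and inhibition of aggregation exceeds 20%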;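 further: compound exposure lasted 3 days before fixation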;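 on nuclei count: percent of the per-plate median nuclei count of sample wells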); conditions: exon1htt(103Q)mCFP cell line, aggregate imaging, at 2 µM; inhibition of aggregation: stronger effect = higher value; nuclei count: measured here: cell count, toxicity
[3] = inhibitors of E-selectin induction by TNFa, primary screen, imaging, HUVEC, immunofluorescence, MLSMR starter and 10KST1 sets (AID 487;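 active means visually confirmed hit in the image check and inhibition above 20%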;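 on inhibition: signal is fraction of cell area covered by stained E-selectin grains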;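 on nuclei count: 100% = median nuclei count of all wells on the same plate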); conditions: HUVEC TNFalpha-induced E-selectin immunofluorescence imaging, at 2 µM; inhibition: stronger effect = higher value; nuclei count: measured here: cell number, toxicity
[4] = DUSP6 inhibitors restoring Erk phosphorylation by chemical complementation, primary imaging in DUSP6-transfected HeLa (AID 609;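 active means compounds giving at least 50% inhibition in the cell-based MKP-3 phosphatase rescue imaging test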;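 on inhibition: phospho-Erk level distribution per well compared with pooled transfected vehicle control wells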); conditions: HeLa MKP-3 transfected, phospho-Erk imaging KS statistic, at 10 µM, cells stimulated with TPA for 15 min
[5] = target: Dual specificity protein phosphatase 6 (Homo sapiens) (UniProt Q16828); assay: as above; conditions: HeLa MKP-3 transfected, phospho-Erk imaging KS statistic; at 10 µM; stronger effect = higher value; cells stimulated with TPA for 15 min
Dual specificity protein phosphatase 6 (Homo sapiens), sequence (Q16828 whole entry, looked up): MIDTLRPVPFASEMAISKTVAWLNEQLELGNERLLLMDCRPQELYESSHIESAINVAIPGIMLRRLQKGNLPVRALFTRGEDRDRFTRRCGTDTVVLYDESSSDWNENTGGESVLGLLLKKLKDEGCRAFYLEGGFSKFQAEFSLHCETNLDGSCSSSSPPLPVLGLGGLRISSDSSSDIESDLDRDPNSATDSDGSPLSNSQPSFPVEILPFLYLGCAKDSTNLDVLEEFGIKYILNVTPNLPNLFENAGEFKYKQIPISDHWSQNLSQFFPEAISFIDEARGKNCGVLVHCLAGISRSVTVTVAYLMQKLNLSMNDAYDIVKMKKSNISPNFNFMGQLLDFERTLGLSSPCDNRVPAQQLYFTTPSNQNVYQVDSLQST

[6] = target: Voltage-gated potassium channel subunit beta-2 (Rattus norvegicus) (UniProt P62483); assay: KvBeta enzyme negative modulators, primary screen, biochemical, NADPH fluorescence (AID 622;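 active means fluorescence slope higher than the sample average by over 3 SD, cut at about -0.22 in these data, passing the limit was not always enough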;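 further: slope of raw intensity against log time taken from 70 to 1610 s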); conditions: recombinant KvBeta, 4-cyanobenzaldehyde reduction, at 10 µM, stronger effect = higher value
Voltage-gated potassium channel subunit beta-2 (Rattus norvegicus), sequence (P62483 whole entry, looked up): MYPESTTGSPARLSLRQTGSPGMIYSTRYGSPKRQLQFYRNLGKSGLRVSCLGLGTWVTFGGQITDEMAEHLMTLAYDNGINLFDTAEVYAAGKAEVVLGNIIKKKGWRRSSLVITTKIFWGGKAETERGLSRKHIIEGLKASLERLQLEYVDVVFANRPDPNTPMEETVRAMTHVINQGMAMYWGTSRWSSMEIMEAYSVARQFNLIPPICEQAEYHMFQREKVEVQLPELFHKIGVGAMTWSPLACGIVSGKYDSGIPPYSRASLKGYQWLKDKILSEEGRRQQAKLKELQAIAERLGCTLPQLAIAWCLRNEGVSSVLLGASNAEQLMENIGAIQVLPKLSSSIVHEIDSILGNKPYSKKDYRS

[7] = target: Voltage-gated potassium channel subunit beta-2 (Rattus norvegicus) (UniProt P62483); assay: KvBeta positive modulators, primary screen, biochemical, NADPH fluorescence (AID 623;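 active means NADPH fluorescence slope more negative than the mean of all samples by about 3 SD, 99.7% confidence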;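 further: fluorescence intensity change per second fitted from 20 to 320 s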); conditions: Recombinant KvBeta, NADPH fluorescence decrease slope, 10 min; at 10 µM; stronger effect = lower value
[8] = target: Alpha-2C adrenergic receptor (Homo sapiens) (UniProt P18825); assay: modulators of alpha2C/GIRK thallium flux, primary screen, cell-based, HEK293 alpha2C/GIRK1/2 (AID 624;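 active means fluorescence slope after compound addition differing from the mean of all screened samples at 99.7% confidence, in either direction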;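 further: slope of fluorescence ratio to pre-addition baseline per second over 15 to 24 s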); conditions: thallium flux BTC fluorescence, at 10 µM, actives lie on both sides
Alpha-2C adrenergic receptor (Homo sapiens), sequence (P18825 whole entry, looked up): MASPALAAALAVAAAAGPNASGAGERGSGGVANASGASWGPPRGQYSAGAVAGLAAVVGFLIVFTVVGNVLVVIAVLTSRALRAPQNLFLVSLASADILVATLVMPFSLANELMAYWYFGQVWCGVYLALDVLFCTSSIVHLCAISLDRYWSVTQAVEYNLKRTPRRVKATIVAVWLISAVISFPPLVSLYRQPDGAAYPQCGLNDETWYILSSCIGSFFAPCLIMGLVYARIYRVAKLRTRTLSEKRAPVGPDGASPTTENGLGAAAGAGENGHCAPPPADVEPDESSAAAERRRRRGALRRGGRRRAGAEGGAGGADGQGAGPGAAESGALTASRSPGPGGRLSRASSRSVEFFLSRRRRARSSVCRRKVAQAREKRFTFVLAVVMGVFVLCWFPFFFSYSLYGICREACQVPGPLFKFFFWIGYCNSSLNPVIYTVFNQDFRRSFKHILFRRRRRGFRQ

[9] = inhibitors of larval lipid processing in zebrafish, primary screen, whole organism, PED6 fluorescence, gall bladder and intestine (AID 686;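 active means a full or partial loss of lipid-probe fluorescence in the fish gall bladder, intestine or both, judged by eye; inactive means no fluorescence loss, or compound toxic to the fish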;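 further: larvae 5 to 7 days old with five fish per well; signal comes from phospholipase A2 cleavage of quenched PED6 carried via bile; overnight exposure to compound and PED6 before scoring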); conditions: Zebrafish larvae PED6 lipid processing, fluorescence scoring; screened at 20 µM (by protocol)
[10] = inhibitors of Chlamydomonas gravitaxis, primary screen, whole organism, Chlamydomonas reinhardtii, WT vs cilia-less mutant, absorbance, 96-well (AID 463189); conditions: OD600 absorbance, 2 days, at 10 µM, stronger effect = higher value;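 further: 0% = wild type cc124 cells in DMSO and 100% = ciliumless bld1 mutant cells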
[11] = inhibitors of Sendai virus-induced IRF3 signaling, primary screen, TLR/RLR signaling modifier project, cell-based, Sendai virus stimulus, luciferase, 10K MLSCN set (AID 602276;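 active means inhibition at or above 50% at 10 µM; inactive means inhibition below 50%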;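 further: firefly luciferase from ISG56 promoter only with Renilla not read in this screen; 0% = Sendai virus plus DMSO and 100% = medium plus DMSO without virus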); conditions: HEK293 RL24 IRF3 luciferase reporter, at 10 µM, stronger effect = higher value
[12] = inhibitors of poly I:C-induced TLR3 signaling, primary screen, cell-based, poly I:C stimulus, luciferase, 10K MLSCN set (AID 602277;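 active means inhibition of the reporter signal at or above 50%; inactive means inhibition below 50%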); conditions: HEK293-TLR3 RL24 IRF3 luciferase reporter, at 10 µM, stronger effect = higher value
[13] = measured here: cell density z-score
[14] = measured here: nuclear c-Myc green intensity z-score
[15] = measured here: nuclear pErk red intensity z-score, stronger effect = higher value

Structure (SMILES)	cell count [1]	inhibition [1]	inhibition of aggregation [2]	nuclei count [2]	inhibition [3]	nuclei count [3]	z-score [4, 13]	z-score [4, 14]	z-score [4, 15]	inhibition [5]	fluorescence slope [6]	NADPH fluorescence slope [7]	slope [8]	outcome [9]	inhibition [10]	inhibition [11]	inhibition [12]
COC(=O)CCC(=O)CN	462	-0.2% (inactive)	0.3% (inactive)	95.2%	-32.6% (inactive)	108%	-0.857	0.817	-0.467	14.6% (inactive)	-0.446 (inactive)	-6.5e-05 (inactive)	0.00417 (inactive)	inactive	-6.73% (inactive)	5.54% (inactive)	25.1% (inactive)
Cc1csc(NC(=O)CSc2nsc(SCC(=O)Nc3nc(C)cs3)c2C#N)n1	655	-10.4% (inactive)	12.2% (inactive)	105%	-15.8% (inactive)	141%	-1.33	0.375	-0.579	6.51% (inactive)	-0.37 (inactive)	-3.7e-05 (inactive)	0.00462 (inactive)	inactive	2.21% (inactive)	-8.75% (inactive)	-83.6% (inactive)
Nc1ncnc2c1ncn2[C@@H]1O[C@H](CO)[C@@H](O)[C@H]1O	562	-1.7% (inactive)	-15.3% (inactive)	101%	-40.5% (inactive)	128%	0.315	-0.14	0.779	-12.3% (inactive)	-0.453 (inactive)	-3.6e-05 (inactive)	0.00542 (inactive)	inactive	-7.15% (inactive)	11.2% (inactive)	25.6% (inactive)
COC(=O)CN(c1nc(C)c(Cl)c(OC)n1)S(=O)(=O)c1ccc(C)cc1	706	-4.1% (inactive)	2.4% (inactive)	98.1%	-48.3% (inactive)	148%	-0.882	0.458	1.21	-11% (inactive)	-0.373 (inactive)	-4.1e-05 (inactive)	0.00465 (inactive)	inactive	5.7% (inactive)	13.8% (inactive)	18.7% (inactive)
CN(C)c1nc(OCCOC(=O)Nc2ccc(Cl)cc2Cl)nc(N(C)C)n1	397	-14.7% (inactive)	-0.2% (inactive)	56.4%	-100% (inactive)	122%	0.138	0.513	-0.605	-5.26% (inactive)	-0.48 (inactive)	-8.2e-05 (inactive)	0.00682 (inactive)	inactive	-0.1% (inactive)	11.3% (inactive)	0.088% (inactive)
COc1cc(-c2nn3c(-c4cccnc4)nnc3s2)cc(OC)c1OC	561	-0.7% (inactive)	-9.6% (inactive)	103%	-152% (inactive)	134%	0.586	-0.752	-1.22	15.5% (inactive)	-0.41 (inactive)	-0.000121 (inactive)	0.0074 (inactive)	inactive	18.4% (inactive)	12.1% (inactive)	8.92% (inactive)
CC(=O)O[C@H]1C[C@@H]2CC[C@@H]3[C@H](CC[C@@]4(C)[C@H]3C[C@H]([N+]3(C)CCCCC3)[C@@H]4OC(C)=O)[C@@]2(C)C[C@@H]1[N+]1(C)CCCCC1	612	0.4% (inactive)	-15.2% (inactive)	115%	-24.6% (inactive)	114%	-0.612	0.0914	0.638	7.39% (inactive)	-0.45 (inactive)	2.4e-05 (inactive)	0.00404 (inactive)	inactive	0.263% (inactive) and 18.9% (inactive)	21.9% (inactive)	31.6% (inactive)
Nc1cccc(C(=O)O)c1	563	3.8% (inactive)	28.2% (inactive)	59%	-31.1% (inactive)	97.4%	1.14	0.242	-0.0201	12.4% (inactive)	-0.462 (inactive)	-4.9e-05 (inactive)	0.00577 (inactive)	inactive	-1.48% (inactive)	9.57% (inactive)	34.4% (inactive)
COC(=O)CSc1nc(C)c(C(C)=O)cc1C#N	505	-8.8% (inactive)	5.5% (inactive)	86.1%	-16.5% (inactive)	136%	-0.468	-1.01	-0.0332	-8.95% (inactive)	-0.376 (inactive)	-3.7e-05 (inactive)	0.00524 (inactive)	inactive	13.8% (inactive)	3.96% (inactive)	-12.7% (inactive)
Cc1ncc([N+](=O)[O-])n1CC(O)CCl (stereo not given)	546	-5% (inactive)	-12.8% (inactive)	100%	-91.7% (inactive)	114%	0.947	-1.73	-1.47	3.45% (inactive)	-0.5 (inactive)	2.8e-05 (inactive)	0.00498 (inactive)	inactive	-0.632% (inactive)	-0.807% (inactive)	16.6% (inactive)
